# The campaign covered roughly 310,000 compounds. About 2,200 (0.71%) showed an effect of 50% or more. The effect is printed as a negative number. The sample holds strong results, similar compounds and a random draw of the others, so the mix is not that of the screen.
# Molecular target: human ether-à-go-go-related gene (hERG) potassium channel (human, UniProt Q12809)
# Assay: primary screen, population patch clamp on CHO cells stably expressing hERG; higher = less effect of the substance
# human ether-à-go-go-related gene (hERG) potassium channel, sequence (Q12809 whole entry, looked up): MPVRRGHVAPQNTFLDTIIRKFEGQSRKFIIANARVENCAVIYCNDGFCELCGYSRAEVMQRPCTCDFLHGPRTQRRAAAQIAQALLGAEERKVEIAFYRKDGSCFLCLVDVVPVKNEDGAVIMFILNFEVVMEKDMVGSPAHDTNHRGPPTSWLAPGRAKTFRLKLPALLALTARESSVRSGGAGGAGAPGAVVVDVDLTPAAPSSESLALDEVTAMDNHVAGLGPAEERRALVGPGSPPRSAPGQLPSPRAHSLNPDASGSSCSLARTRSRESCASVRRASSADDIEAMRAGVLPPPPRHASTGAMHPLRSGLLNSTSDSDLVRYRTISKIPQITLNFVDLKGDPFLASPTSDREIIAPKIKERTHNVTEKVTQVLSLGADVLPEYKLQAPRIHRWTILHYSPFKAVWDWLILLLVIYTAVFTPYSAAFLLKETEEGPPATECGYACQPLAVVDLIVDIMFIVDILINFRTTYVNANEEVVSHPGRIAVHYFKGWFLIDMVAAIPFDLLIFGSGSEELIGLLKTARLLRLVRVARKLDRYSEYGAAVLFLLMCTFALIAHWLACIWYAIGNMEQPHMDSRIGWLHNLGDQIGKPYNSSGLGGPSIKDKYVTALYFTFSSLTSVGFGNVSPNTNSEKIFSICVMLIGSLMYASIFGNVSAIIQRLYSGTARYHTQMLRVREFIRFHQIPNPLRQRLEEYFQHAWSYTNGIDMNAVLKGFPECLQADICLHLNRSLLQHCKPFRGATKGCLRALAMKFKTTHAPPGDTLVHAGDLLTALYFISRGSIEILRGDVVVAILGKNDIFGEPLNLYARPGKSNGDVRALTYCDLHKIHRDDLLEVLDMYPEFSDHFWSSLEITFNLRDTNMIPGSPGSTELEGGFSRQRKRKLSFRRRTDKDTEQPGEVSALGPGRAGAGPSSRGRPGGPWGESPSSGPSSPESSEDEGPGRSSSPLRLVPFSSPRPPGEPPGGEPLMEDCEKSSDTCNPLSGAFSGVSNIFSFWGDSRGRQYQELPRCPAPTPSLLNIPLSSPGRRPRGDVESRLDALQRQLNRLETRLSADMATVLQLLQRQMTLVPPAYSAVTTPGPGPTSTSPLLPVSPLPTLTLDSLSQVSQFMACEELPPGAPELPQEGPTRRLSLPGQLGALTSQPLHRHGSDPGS
row,Compound,"hERG current change (%, negative = inhibition) at 1uM [%]"
1,COc1ccc(C(=O)Nc2ccc(S(=O)(=O)N3CCCCC3)cc2)cc1OC,-0.152
2,Fc1ccc2[nH]c3c(NCCN4CCOCC4)ncnc3c2c1,8.84
3,Cc1onc(-c2ccccc2)c1-c1ccnn1C(=O)NC(C)C,6.54
4,COc1cc(CN2CCC(n3nccc3NC(=O)CCCc3ccccc3)CC2)ccc1F,9.25
5,Cc1ccc(C(=O)N/C(=C\c2ccc(-c3cccc([N+](=O)[O-])c3)o2)C(=O)NCCCN(C)C)cc1,-27.5
6,Cc1ccsc1C(=O)C1CCCN(Cc2ccc(-n3cccn3)cc2)C1 (centres unmarked),-3.18
7,Cl.Clc1ccc(CN2C3=NCCCN3c3ccccc32)cc1,-54.3
8,COc1ccc(NC2CCCN(C(=O)CSc3ccccc3)C2)cc1OC (centres unmarked),4.34
9,CC(=O)c1cccc(NC(=O)C2CCCN(S(=O)(=O)c3ccccc3)C2)c1 (centres unmarked),7.51
10,COCCNC(=O)CSc1nc2sccc2c(=O)n1-c1ccccc1,16.6
11,O=C(NCCCn1ccnc1)/C(=C\c1cccnc1)NC(=O)c1ccccc1Br,9.44
12,CC1(C)CC(=O)C2=C(C1)N(c1ccc(F)cc1)C(N)=C(C#N)C2c1cccs1 (centres unmarked),4.89
13,Cc1ccc(C(=O)NCCCn2ccnc2)cc1[N+](=O)[O-],11.9
14,Cc1cc(=O)oc2c3c(cc(OCC(=O)NCc4ccco4)c12)OC(C)(C)CC3,-1.54
15,CCc1ccc2oc(-c3ccc(OC)cc3)cc(=[NH+]c3c(C)n(C)n(-c4ccccc4)c3=O)c2c1.F[B-](F)(F)F,-33.7
16,CC(C)CN(C(=O)CN1CCN(S(=O)(=O)c2ccccc2)CC1)c1c(N)n(CC(C)C)c(=O)[nH]c1=O,-2.18
17,COc1ccccc1C(=O)Nc1ccnn1C1CCN(C(=O)C(C)(C)C)CC1,-6.95
18,O=C1NC(=O)C(CCc2ccncc2)(CCc2ccncc2)C(=O)N1C1CCCCC1,-69.7
19,CCCNS(=O)(=O)c1cc(Br)cc2c1N(C(=O)CC)CC2,4.42
20,COc1ccc(N/C=C/C(=O)c2ccccc2)cc1,11
21,CC(Sc1nc(-c2ccccc2)cc(C(F)(F)F)n1)C(=O)NCc1ccco1 (centres unmarked),4.96
22,CCOc1ccc(C(=O)NC(=S)Nc2ccccc2N2CCCCC2)cc1[N+](=O)[O-],8.22
23,O=C(OCc1ccc([N+](=O)[O-])cc1)c1cc([N+](=O)[O-])ccc1N1CCOCC1,-67.2
24,Cc1ccc(C(=O)NNC(=O)c2n[nH]c(=O)c3ccccc23)cc1C,5.71

row,Compound,"hERG current change (%, negative = inhibition) at 1uM [%]"
1,Cc1cccc(Cn2c(SCCN3CCCCC3)nc3c2c(=O)[nH]c(=O)n3C)c1,-80.7
2,Cc1cccn2c(=O)c3cc(C#N)c(=NC(=O)c4cccnc4)n(CC4CCCO4)c3nc12 (centres unmarked),-10.2
3,NC(=O)c1cc(Cl)ccc1OCC(=O)N1CCCc2ccccc21,11.4
4,CCOc1ccc(CN(C)CC(O)COC(c2ccc(OC)cc2)c2ccc(OC)cc2)cc1 (centres unmarked),-81.9
5,Cc1ccc2[nH]c3c(=O)n(CCN4CCNCC4)cnc3c2c1,18.5
6,COc1ccc(C[C@H]2CN3C(=NC[C@H]3C)N2CCNC(=O)c2ccc(C)c(Br)c2)cc1,-70.9
7,Cc1ccc(C(=O)N/C(=C\c2ccc(Cl)cc2)C(=O)NCCN2CCOCC2)cc1,-70.6
8,COc1ccc(/C=N/NC(=O)c2cccnc2)cc1CN1CCN(c2ccc(F)cc2)CC1,-0.578
9,COc1ccc(-c2coc3c(C)c4oc(=O)c(CCC(=O)O)c(C)c4cc23)cc1,6.19
10,CCOC(=O)C1(CC2CCCCO2)CCN(Cc2nccn2-c2cccc(C)c2)CC1 (centres unmarked),-1.48
11,COc1cccc(CN2C(=NC(=O)C3CC3)SC3CS(=O)(=O)CC32)c1 (centres unmarked),14.8
12,Cc1cccc(N2C(=O)NC(=O)/C(=C\c3cnn(-c4ccccc4)c3)C2=O)c1,12.6
13,Nc1nc2ccc(-c3nc4ccccc4o3)cc2s1,11.2
14,COc1cc2c(c(OC)c1OC)-c1c(cc(OC)c(OC)c1OC)C[C@](C)(O)[C@@H](C)C2,-58.4
15,C/C(=N/O)c1ccc2c(c1)OCCOCCOc1cc(/C(C)=N/O)ccc1OCCOCCO2,-79.7
16,O=C(OCC(=O)N1CCN(C(=O)c2ccco2)CC1)c1cncc(Br)c1,6.76
17,CCC(C)N=C1Sc2nc3ccc(C)cc3cc2CN1CCOC (centres unmarked),-60.4
18,CCn1c(SCC(=O)c2c(N)n(C)c(=O)n(C)c2=O)nnc1-c1ccccc1,14.2
19,CSc1ccc(/C=C(/NC(=O)c2ccccc2)C(=O)NCCN2CCOCC2)cc1,-10.3
20,CCOCCN1CCN(c2c(CC)c(C)nc3cc(-c4cc(OC)cc(OC)c4)nn23)CC1,-14
21,COCC(=O)N1CCC(Oc2ccc(C(=O)NCc3cnc(C)cn3)cc2)CC1,13
22,Cc1nc2nc(C)c(CCC(=O)N3CCc4ccccc43)c(C)n2n1,-36.3
23,CC(C)Oc1ccc(Cc2n[nH]c(=S)n2Cc2ccccc2)cc1Cl,5.04

# Reference: article PMC4336329 (PLoS ONE, 2015)
